# Results: PubChem BioAssay (NCI)
# The panel holds about 79,000 compounds, 15% with a hit somewhere; the sample as a whole holds those more often. Values without a mark were called inactive. Activity calls are given as the source filed them. Cut-off read from the data, not from the text of the source: active = growth inhibition above about 70%; inactive = the rest.
# How the values were obtained:
# [1] = NCI Yeast Anticancer Drug Screen. Data for the rad50 strain (AID 155);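 note: 0% = growth of vehicle-only cultures of the same strain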; conditions: S. cerevisiae rad50 strain growth inhibition, active compounds read high
# Summary of the method: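 Vehicle-treated cultures provide the reference for the growth inhibition reported for compound-exposed, repair-deficient yeast.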
# [2] = NCI Yeast Anticancer Drug Screen. Data for the mec2-1 strain (AID 157); conditions: S. cerevisiae mec2-1 strain, active compounds read high
# Summary of the method: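 mec2-1 yeast strain, carrying an alteration in DNA damage repair or cell cycle control, was exposed to compounds; growth inhibition was measured relative to vehicle-treated controls.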
# [3] = NCI Yeast Anticancer Drug Screen. Data for the sgs1 mgt1 strain (AID 161);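 note: 0% = growth of cultures given vehicle only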; conditions: S. cerevisiae sgs1 mgt1 strain, active compounds read high
# Summary of the method: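 Compounds are added to genetically altered yeast, and growth is compared with cultures given vehicle alone to give percent inhibition.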
# [4] = NCI Yeast Anticancer Drug Screen. Data for the cln2 rad14 strain (AID 165);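 note: 0% = growth equal to vehicle treated cultures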; conditions: S. cerevisiae cln2 rad14 strain, active compounds read high
# Summary of the method: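 Yeast carrying cln2 and rad14 alterations (cell cycle control and DNA damage repair) were exposed to compounds. Growth inhibition was measured against vehicle-treated controls.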
# [5] = NCI Yeast Anticancer Drug Screen. Data for the bub3 strain (AID 167); conditions: S. cerevisiae bub3 mutant strain, active compounds read high
# Summary of the method: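 Mutant yeast screening strain plus compound; vehicle-treated cultures serve as the 0% inhibition reference.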
# [6] = NCI Yeast Anticancer Drug Screen. Data for the mlh1 rad18 strain (AID 175); conditions: S. cerevisiae mlh1 rad18 strain growth inhibition, active compounds read high
# Summary of the method: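 Growth inhibition of the yeast strain was measured after compound exposure and expressed relative to vehicle-treated controls. The strain carries defined defects in DNA damage repair.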
# [7] = at 5.0 µM (retest, dose inferred, filed as 0.5)
# [8] = at 50.0 µM (retest, dose inferred, filed as 5.0)
SMILES,"growth inhibition [1, 7] [%]","growth inhibition [1, 8]",growth inhibition ([1]; at 50.0 µM),"growth inhibition [2, 7] [%]","growth inhibition [2, 8]",growth inhibition ([2]; at 50.0 µM),"growth inhibition [3, 7] [%]","growth inhibition [3, 8]",growth inhibition ([3]; at 50.0 µM),"growth inhibition [4, 7] [%]","growth inhibition [4, 8]",growth inhibition ([4]; at 50.0 µM),"growth inhibition [5, 7]","growth inhibition [5, 8]",growth inhibition ([5]; at 50.0 µM),"growth inhibition [6, 7] [%]","growth inhibition [6, 8]",growth inhibition ([6]; at 50.0 µM)
Cc1ccc(-[n+]2cc([O-])on2)cc1,-11,15%,27.4%,-10,-8%,28.9%,-6,0%,-5.5%,-3,-3%,64.2%,10%,2%,15.6%,-7,22%,28.4%
CCCCCCCC(CC(=O)O)OC(=O)CC(CCCCCCC)OC1OC(C)C(O)C(O)C1OC1OC(C)C(O)C(O)C1O (configuration not stated),-62,68%,87.2% (active),-26,-5%,91.8% (active),-43,55%,92.3% (active),-42,37%,82.3% (active),-47%,96% (active),89.5% (active),-68,96% (active),84.2% (active)
CCc1cccc(C)c1NC(=O)/C(Cl)=C(\Cl)C(=O)O,67,99% (active),99.4% (active),65,100% (active),99.5% (active),67,100% (active),99.7% (active),54,99% (active),99.1% (active),94% (active),100% (active),99.5% (active),53,100% (active),99.4% (active)
CN1CCN(CCCN)CC1,-8,8%,3.7%,-3,-25%,25.1%,-4,-3%,-29.9%,4,-4%,29.9%,17%,-14%,-18%,-2,5%,11.1%
